Shown are actives, neighbours in structure and some others; about 2.4% of the full set was active somewhere.
Mito fusion act: qHTS Assay for Small Molecule Inhibitors of Mitochondrial Division or Activators of Mitochondrial Fusion; Potency, µM (highest dose often 46.1 µM), actives largely listed as activators; AID 485298, 2010; S. cerevisiae fusion-defective mutant growth rescue, CellTiterGlo 48 h; 320,000 compounds, 0.23% hits; note: nearly all actives have a fitted effect of over 45% in size
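Growth-rescue viability read-out: after 48 h at the non-permissive 37C in glycerol/ethanol YPEG, yeast mitochondrial fusion mutants are measured by CellTiterGlo luminescence; compounds (23 nl pinned per well) restoring growth score as division inhibitors or fusion activators.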
Abeta rescue: qHTS for compounds that reverse cellular toxicity of Amyloid beta (A-beta) peptide in yeast: Primary Screen; yeast expressing A-beta42, growth rescue, OD600, 48 h; response scale: 0% DMSO, 100% iron-clioquinol control; Potency, µM (series often up to 46.1 µM), hits mostly activators; 410,000 compounds, 0.063% hits; note: nearly all actives have a fitted effect of over 55% in size
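Yeast growth medium received pinned compounds, then yeast cells expressing toxic A-beta were added; plates incubated at 30 C for 48 hr. Growth read as absorbance at 600 nm, normalized to DMSO and equimolar FeCl3 plus clioquinol controls.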
TDP43 rescue: qHTS of TDP-43 Inhibitors; TDP-43 expressing yeast growth rescue, BacTiter-Glo, 24 h; Potency, µM (titrated, usually from 46.1 µM), actives largely listed as activators; 410,000 compounds, 1.8% hits; AID 652104, 2013; note: nearly all actives have a fitted effect of over 50% in size
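Yeast expressing TDP-43 (pregrown in raffinose, seeded at OD600=0.02 in galactose medium) exposed to compounds 24 hr at 30 deg C. Growth read by BacTiter-Glo luminescence; rescue of toxicity appears as increased signal.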
aSyn rescue: qHTS of alpha-syn Inhibitors; Yeast expressing alpha-synuclein, growth rescue, BacTiter-Glo, 24 h; Potency, µM (doses to about 46.1 µM), hits mostly activators; 370,000 compounds, 0.14% hits; note: nearly all actives have a fitted effect of over 65% in size
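Readout is rescue of growth in alpha-synuclein-expressing yeast, so inhibitors of toxicity appear as activators. Growth after 24 hr at 30 deg C in galactose medium is quantified by luminescence.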
FUS suppressor: qHTS for Suppressors of FUS Proteinopathy: Primary screen using FUS-linked yeast assay | S. cerevisiae FUS-expressing, growth rescue, OD600, 24 h | Potency, µM (titrated, usually from 76.6 µM), most hits filed as activators | 390,000 compounds, 0.24% hits | AID 1347120, 2019; note: nearly all actives have a fitted effect of over 55% in size
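Absorbance at 600 nm, taken 24hr after compound addition, measured rescue of FUS-yeast growth at 30C. Induction used 2% galactose with seeding at OD 0.005. Controls: CP55940 from 92uM final, DMSO only.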
A-T KAP1 phos: qHTS Assay for Identifying a Potential Treatment of Ataxia-Telangiectasia | F2112 A-T fibroblasts, KAP-1 phosphorylation AlphaLISA; neocarzinostatin DNA damage 30 min before lysis | Potency, µM (top dose mostly 57.5 µM), hits mostly activators | 320,000 compounds, 0.19% hits | AID 485349, 2010; note: nearly all actives have a fitted effect of over 45% in size
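hTERT-immortalized A-T patient fibroblasts (F2112), 500 cells/well in OPTI-MEM, 1% FBS, got compounds for 60 min, then NCS for 30 min at 37C. Lysates were then assayed for phospho-KAP-1 by AlphaLISA (anti-pKAP1 donor, anti-KAP1 acceptor beads), 6 hr at 25C.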
A number is an active result; 0 = inactive; ? = inconclusive; - = no result given; ! = not confirmed by another sample; [ ] = remark or other dose. Calls come from the whole dose curve; as a rule, active = well fitted curve in the direction sought with a large enough effect; inconclusive = small, poorly fitted or top-dose-only effect, or another doubt; inactive = no such curve, though single readings can be large; an effect the other way counts as inactive or inconclusive.

SMILES | Mito fusion act | Abeta rescue | TDP43 rescue | aSyn rescue | FUS suppressor | A-T KAP1 phos
CCOc1ccc(CCNC(=O)c2cc3c(=O)n(C)c4ccccc4c3n2C)cc1OCC | - | 0 | 0 | - | 0 | -
COc1ccc(-c2ccc3c(N)c(C(=O)NCc4ccc(Cl)cc4)sc3n2)cc1 | - | 0 | ? | - | 0 | -
O=C(CSc1nc2ccccc2n1-c1ccccc1)Nc1ncc(Cl)cc1Cl | 20µM | 0 | 22µM | 0 | 0 | 0
CC(C)(C)OC(=O)N[C@@H](Cc1ccccc1)c1nnc(S(=O)(=O)Cc2ccccc2)o1 | 0 | - | - | - | - | 0
C=C(C)CNC(=S)NN=C1c2ccccc2-c2ccccc21 | 0 | 0 | 0 | 0 | 0 | 0
O=C1CN(c2nc(-c3cccs3)nc3sc4c(c23)CCCC4)CCN1 | 0 | 0 | 0 | 0 | 35.5µM | 0
CCNC(=S)NN=C1c2ccccc2-c2ccccc21 | 0 | 0 | 12.6µM | 0 | 0 | 0
O=C(Nc1cccc(C(F)(F)F)c1)O[C@@H]1CC[C@@]23CCCN2C(=O)CCC[C@H]3C1 | - | - | - | - | 0 | -
COc1ccc(Cn2cc(COC(=O)NCC(C)C)nn2)cc1 | - | - | - | - | 0 | -
Cc1ccc(Nc2cc(C)nc(-c3ccccc3O)n2)cc1 | 0 | 0 | ? | 0 | 0 | -
Cc1ccc(N(Cc2cccs2)C(=O)c2ccccc2Cl)cc1 | - | 0 | 0 | - | 0 | -
O=C(OCc1ccccc1Cl)c1ccc(-c2nnn(Cc3ccccc3)n2)cc1 | - | 0 | 0 | - | 0 | -
Cc1cc(-c2ccc(S(=O)(=O)Nc3ccc(Cl)cc3C)cc2)on1 | - | 0 | 16µM | - | 0 | -
O=C(Cn1cc(SCc2c(F)cccc2Cl)c2ccccc21)N1CCCCCC1 | - | 0 | 0 | - | 0 | -
CCCCCC(=O)NNC(=S)NC(=O)c1ccc([N+](=O)[O-])cc1 | 0 | ? | 0[9.22 µM] | 22.4µM | 0 | 0
CCc1cccc(NC(=O)c2cccc3c2C(=O)N(CC2CCCO2)C3)c1 (stereo not drawn) | 0 | 0 | 17.8µM | 0 | 0 | 0
COC(=O)[C@]12C[C@H](CC(=O)NCc3ccccc3)C(=O)N(Cc3ccc(Cl)cc3Cl)C1=C[C@H](C1CCCC1)O[C@@H]2C | - | - | - | - | 0 | -
CC(C)(C)Cc1c(-c2ccco2)nc2ccc(Cl)cn12 | - | 0 | 11µM | ? | 0 | -
Cc1ccc(CCNC(=O)CCCn2c(=O)c3cccn3c3ccc(F)cc32)cc1 | - | 0 | 35µM | - | 0 | -
COc1ccc(-c2noc(=O)n2Cc2ccccc2F)cc1 | 0 | 0 | 13µM | 0 | 0 | 0
CN(C)Cc1c(O)ccc2ccccc12 | 0 | 0 | 0 | 0 | 0 | 0
Clc1ccccc1Nc1ncnc2c1nc1n2CCCCC1 | - | 0 | 18µM | - | 0 | -
N#CC1=C(N)N(c2ccc(Cl)cc2)C2=C(C(=O)CCC2)C1c1cc(CN2CCOCC2)cs1 (stereo not drawn) | - | 0 | 0 | - | 0 | -
Cc1ccc(/C=N/n2cc(-c3ccccc3)[nH]c2=S)s1 | 0 | 4.47µM | 0 | 0 | 0 | 0
c1ccc(CN2CCC3(CCCc4ccccc43)CC2)cc1 | 23µM! | 0 | 0 | 0 | 0 | 0
SMILES | Mito fusion act | Abeta rescue | TDP43 rescue | aSyn rescue | FUS suppressor | A-T KAP1 phos
Cc1ccc(CNC(=O)c2sc3nc4n(c(=O)c3c2C)CCCCC4)cc1 | - | 0 | 25.1µM | - | 0 | -
COc1ccc(-n2cc(-c3ccc(Cl)cc3)[nH]c2=S)cc1 | 0 | 0 | 0 | 0 | 0 | 0
CCCCN1C(=O)C2(OCCCO2)c2cccc(C)c21 | 0 | 0 | 20µM | 0 | 0 | 0
COc1ccc2c(c1)C(=O)CC(c1ccc3c(c1)OCCO3)O2 (stereo not drawn) | 0 | 0 | 11.2µM | 0 | 0 | 0
COc1ccc(Cl)cc1NC(=O)CN(C)CC(=O)Nc1cc(OC)c(OC)c(OC)c1 | 0 | 0 | 0 | 0 | 0 | 0
CCOC(=O)c1ccc(NC(=O)CN(Cc2ccc(C)cc2)S(=O)(=O)c2ccc(C)cc2)cc1 | - | 0 | 0 | - | 0 | -
Cc1ccnc(SCc2cc(=O)c(OC(=O)c3ccc(C#N)cc3)co2)n1 | - | - | - | - | 0 | -
CCOC(=O)c1sc(NC(=O)C(C)Sc2nc(-c3ccccc3)cc(C(F)(F)F)n2)c(C(=O)OC)c1C (stereo not drawn) | - | 0 | 0 | - | 0 | -
Cn1c(Cc2cccs2)nnc1SCC(=O)Nc1ccc2cn[nH]c2c1 | - | - | - | - | 0 | -
COC(=O)[C@@]12CCCN1[C@H](c1ccc(-c3ccc(OC)cc3)cc1)[C@@H]1C(=O)N(C)C(=O)[C@@H]12 | 0 | 0 | 22.4µM | 0 | ? | 0
O=C(COC(=O)Cc1ccccc1F)Nc1ccc(SC(F)F)cc1 | 0 | 0 | 10µM | 0 | 0 | -
COc1ccc(CCNC(=O)Cn2nnc(-c3ccc(Cl)cc3)n2)cc1OC | 0 | 0 | 0 | - | 0 | -
COc1ccc(/C=C2\CC3(OC(=O)c4ccc(F)cc4)CCCN2C3)cc1 (stereo not drawn) | - | - | - | - | 0 | -
Cc1cc(C)cc(N2C(=O)CC(Sc3ccccc3C(=O)O)C2=O)c1 (stereo not drawn) | 0 | 0 | 22.4µM | 0 | 0 | 0
Cn1nc(C(=O)NCc2cccc(Cl)c2)c2c1-c1ccccc1SC2 | - | 0 | 20µM | - | 0 | -
O=C(c1ccc(F)cc1)C(CN1CCOCC1)c1ccccc1 (stereo not drawn) | 0 | 0 | 18µM | 0 | - | 40µM
O=C(CCn1c(=O)sc2ccccc21)Nc1nc2ccccc2s1 | ? | 0 | 28µM | 0 | 0 | 0
C[n+]1cccc(Br)c1 | - | - | - | 0 | - | -
C=CCN1CCc2c(cc(O)c(O)c2Br)[C@@H](c2ccccc2)C1 | 16µM | 0 | 0 | ? | 0 | -
COC(=O)[C@]12C[C@H](CC(=O)N3CCOCC3)C(=O)N(CCc3ccc(OC)c(OC)c3)C1=C[C@H](C(C)C)O[C@@H]2C1CC1 | - | - | - | - | 0 | -

Compound activity deposited in PubChem by National Center for Advancing Translational Sciences (NCATS).
